Source: PubChem BioAssay
Gal4-VP16 FLuc – counter-screen for ROR gamma inhibitors: Gal4-VP16 reporter; actives 3.5% (n = 310,000); Potency, µM (doses to about 53.6 µM), inactives show at the top dose activity, negative = inhibition, most hits filed as inhibitors; Drosophila S2 Gal4-VP16 UAS-luciferase, luminescence, 20 h; AID 2546;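 note: Gal4-VP16 expression switched on by copper sulfate through the metallothionein promoter; potency is the fitted concentration of half-maximal effect; nearly all actives have a fitted effect of over 50% in size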
IL1B secr inh – inflammasome signaling inhibition, IL-1 beta readout; THP-1 LPS/ATP IL-1B secretion, AlphaLISA, 16 h; active compounds read low; activity change, % at 57.5 µM; actives 4.7% (n = 360,000); AID 743279; in the data active = activity change below about -50%; inconclusive = mostly about -30% to -49%
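THP-1 cells pretreated 1 hr with compounds (up to 57.5 uM final), then stimulated with LPS (250 ng/mL final) plus ATP (1.25 mM final); secreted IL-1B measured by AlphaLISA after 16 hr, decreased signal indicating inhibition.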
RORgamma inh – ROR gamma (mouse) transcription inhibition; P51450; Drosophila S2 Gal4-RORgamma UAS-luciferase reporter, 20 h; Potency, µM (series often up to 53.6 µM), for the others: top-dose activity change, negative = inhibition, most hits filed as inhibitors; actives 5.4% (n = 310,000); note: potency is the fitted concentration of half-maximal effect; nearly all actives have a fitted effect of over 60% in size
Target sequence (P51450 whole entry, looked up, the tested form may be a part): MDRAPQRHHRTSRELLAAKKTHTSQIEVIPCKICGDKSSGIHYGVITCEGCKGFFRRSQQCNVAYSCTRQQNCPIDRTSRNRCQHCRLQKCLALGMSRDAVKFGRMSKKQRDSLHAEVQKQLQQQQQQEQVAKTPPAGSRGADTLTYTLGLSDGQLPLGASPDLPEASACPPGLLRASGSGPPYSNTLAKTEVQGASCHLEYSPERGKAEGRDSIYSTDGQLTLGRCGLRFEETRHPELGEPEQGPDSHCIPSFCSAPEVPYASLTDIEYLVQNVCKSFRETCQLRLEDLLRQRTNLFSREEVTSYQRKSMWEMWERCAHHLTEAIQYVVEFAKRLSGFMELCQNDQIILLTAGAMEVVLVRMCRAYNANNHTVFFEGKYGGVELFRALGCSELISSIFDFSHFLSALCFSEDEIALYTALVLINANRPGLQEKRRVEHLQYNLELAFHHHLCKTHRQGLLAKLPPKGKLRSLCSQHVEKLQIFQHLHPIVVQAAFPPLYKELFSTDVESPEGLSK
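Luciferase reporter read in Schneider cells carrying Gal4-RORγ (mouse) and UAS-Photinus luciferase; cells given compound 1 h before 700 uM copper sulfate induction, then incubated 20 h at ambient temperature.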
TDP1 cell CPT – DT40-hTDP1 cell growth loss with CPT; chicken DT40 Tdp1-/-;hTDP1 cells + 20 nM CPT, ATP luminescence, 48 h; Potency, µM (series often up to 46.2 µM), inactives show at the top dose activity change, negative = growth inhibition, most hits filed as inhibitors; actives 12% (n = 420,000); note: potency is the fitted concentration of half-maximal effect; nearly all actives have a fitted effect of over 55% in size
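Chicken DT40 Tdp1-/- cells complemented with human TDP1, 400 cells/well, exposed to compounds plus 20 nM camptothecin for at least 48 h at 37 C; viability read as ATP content by CellTiter-Glo luminescence.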
LDHA block – inhibitors of human lactate dehydrogenase A; P00338; purified LDHA, NADH/diaphorase-resazurin fluorescence; active compounds read low; activity change, % (values are at about 110 or 230 µM); actives 0.15% (n = 480,000); in the data active = activity change below about -30%; inconclusive = mostly about -25% to -30%;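 note: plate controls were DMSO wells for no effect and wells without enzyme for full effect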
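Human LDH5 (2 nM) was incubated with 0.06 mM NADH and 0.2 mM pyruvate for 5 min at room temperature in Tris pH 7.4. Remaining NADH was coupled through diaphorase/resazurin, and resorufin fluorescence was read at 0 and 20 min.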
TDP1 cell noCPT – qHTS for Inhibitors of human tyrosyl-DNA phosphodiesterase 1 (TDP1): qHTS in cells in absence of CPT; DT40 Tdp1-/- hTDP1 cells, no CPT, ATP luminescence, 48 h; Potency, µM (top dose mostly 46.2 µM), without a hit: at the top dose activity change, negative = growth inhibition, usual class: inhibitors; actives 15% (n = 420,000); AID 686978, 2013; note: potency is the fitted concentration of half-maximal effect; nearly all actives have a fitted effect of over 55% in size
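Compound effects on proliferation are scored in DT40 Tdp1-/-;hTDP1 cells in the absence of CPT. ATP levels (CellTiter-Glo luminescence) are recorded after a ≥48 hr, 37 °C incubation.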
* hit, by the source's call; ? = inconclusive; · = no result shown; [ ] = dose if it differs, or a comment. Hits are enriched below; roughly 18% of the tested compounds scored in any of these assays. Unless noted, calls come from the whole dose curve; as a rule, active = well fitted curve in the direction sought with a large enough effect; inconclusive = small, poorly fitted or top-dose-only effect, or another doubt; inactive = no such curve, though single readings can be large; an effect the other way counts as inactive or inconclusive. Unless noted, % is set by controls: 0 for no effect and ±100 for the full control effect.

SMILES | Gal4-VP16 FLuc | IL1B secr inh | RORgamma inh | TDP1 cell CPT | LDHA block | TDP1 cell noCPT
O=C1Nc2ccccc2C1Cc1ccc(Br)cc1 (stereo not given) | · | · | · | ? | -8 | ?
CCCCCn1c(=O)[nH]c2cc(C(=O)N3CCN(CC)CC3)ccc2c1=O | 1% | 15 | -15% | -27% | -5 | -23%
Clc1ccc(Cl)c(OCCCCN2CCCCC2)c1 | -9% | 0 | -18% | 18µM* | -23 | ?
O=C(NCc1ccc2c(c1)OCO2)c1c(-c2ccccc2)sc2ccccc12 | · | 27 | · | ? | -2 | ?
CCCCc1n[nH]c(=S)n1Cc1ccc(C)cc1 | ? | 26 | 5.6µM* | 8% | -8 | -9%
Cc1ccc(-c2c(C(=O)c3ccc(Br)cc3)[nH]c(N)c2C(=O)NCc2ccc(Cl)cc2)cc1 | · | 0 | · | 3% | 6 | -16%
CC(C)(C)n1nnnc1C(c1ccccc1OC(F)(F)F)N1CCN(C/C=C/c2ccccc2)CC1 (stereo not given) | · | -3 | · | 21µM* | -5 | 15µM*
COc1ccc(NC(=O)CSc2nc(-c3ccccc3)[nH]c2-c2ccccc2)cc1OC | · | · | · | 15µM* | -1 | 8.2µM*
Nc1ccc2c(c1)C(=NO)c1ccccc1-2 | · | -18 | · | 18µM* | -21 | 8.2µM*
COc1cc(/C=C2\SC(=O)N(Cc3ccc(Cl)cc3)C2=O)cc([N+](=O)[O-])c1O | 7%[10 µM] | 22 | 3% | ? | 2 | 23µM*
COc1ccc(-c2cnc3c(NC(C)=O)cc(-c4cccc(NS(C)(=O)=O)c4)cn23)cc1OC | · | -24 | · | 21µM* | 1 | 23µM*
CN(C(=O)c1cccc(NC(=O)C2CCCN(C(=O)OC(C)(C)C)C2)c1)C1CCC1 (stereo not given) | · | ? | · | 21µM* | -12 | 16µM*
Cc1ccccc1Cn1c(N2CCC(C(=O)N3CCCC3)CC2)nc2ccccc21 | · | · | · | · | 11 | ·
CCc1nc2c(OCc3c(C)noc3C)cccn2c1N(C=O)Cc1ccccc1 | · | 0 | · | ? | -1 | 21µM*
CCCc1ccccc1OCCNC(C)=O | · | 0 | 3%[0.365 µM] | 18µM* | -2 | 18µM*
CCn1c(COc2ccc3c(c2)OCO3)nnc1SCC(=O)c1ccccc1 | 13µM* | -4 | 13% | ? | 3 | ?
CC1(C)N=C(SCC(=O)Nc2ccc(Cl)cc2)C(c2ccc(Cl)cc2)=N1 | -11% | -109* | -2% | ? | 0 | 18µM*
O=C1c2cccc3c2[C@H](CCC3)CN1[C@@H]1CN2CCC1CC2 | · | · | · | 17µM* | · | 15µM*
COC(=O)C1=C(C)N(Cc2ccccc2)C(=NCc2ccc(OC)cc2)N[C@H]1c1ccc(Br)cc1 | 0% | · | -8% | · | · | ·
O=C(/C=C/C1=Cc2ccccc2OC1)c1cccc(O)c1 | · | · | · | · | 2 | ·
SCc1nc2ccccc2[nH]1 | · | · | · | ? | -6 | 10µM*
CCCCCCCc1n[nH]c(=S)n1Cc1ccccc1 | ? | 6 | 1.3µM* | ? | 0 | ?
CCN(CC)c1ccc2cc(-c3nc(-c4cc(OC)c(OC)c(OC)c4)no3)c(=O)oc2c1 | · | · | · | 21µM* | -1 | 10µM*
CN(C)c1ccc(CNC(=O)Cn2ccc3cc(S(=O)(=O)N4CCCCCC4)ccc32)cc1 | · | · | · | ? | 2 | 5.8µM*
C=C(/C=C/c1ccc(N(C)C)cc1)c1nc2ccccc2s1 | · | · | · | 0.089µM* | 0 | 0.11µM*
SMILES | Gal4-VP16 FLuc | IL1B secr inh | RORgamma inh | TDP1 cell CPT | LDHA block | TDP1 cell noCPT
CCOC(=O)CC1(C)Oc2ccccc2N1S(=O)(=O)c1ccc(C)cc1 (stereo not given) | · | 0 | · | 21µM* | 1 | ?
Cc1cc(Cl)ccc1NC(=O)Cn1nc(C(=O)O)c2ccccc2c1=O | · | · | · | · | 7 | ·
COC(=O)c1cc(=O)nc(NN=C2CCCCC2)s1 | · | 10 | · | 1% | -2 | 1%
CC1=C(C(=O)OC2CCCC2)C(c2ccccc2C(F)(F)F)CC(=O)N1 (stereo not given) | · | · | · | 18µM* | -8 | 15µM*
COc1cc(F)ccc1-c1cc(C(=O)Nc2ccc(C)c(NS(C)(=O)=O)c2)[nH]n1 | · | -4 | · | ? | -7 | -22%
CC1CCC(NC(=O)C2(C)Cc3ccccc3C(=O)N2Cc2ccccc2Cl)CC1 (stereo not given) | · | · | · | ? | -1 | 23µM*
O=Cc1ccccc1Oc1ccccc1 | 0% | 10 | -6% | ? | -1 | 12µM*
COc1ccc(-c2ocnc2C(=O)Nc2cc(Cl)c(OC)cc2OC)cc1 | · | · | · | · | -6 | ·
CCCCCCCCCCS(=O)(=O)CCCCCl | · | · | · | · | 1 | ·
CC1(C)CC(=O)C=C(c2ccc(I)cc2)C1 | · | -74* | · | -9% | -4 | ?
COc1ccc(-c2nc(C#N)c(NCCCN(C)C)o2)cc1OC | 0% | -3 | 4% | -18% | 7 | -5%
CCc1ccc(C(C#N)=CC=Cc2ccccc2)cc1 | · | ? | · | ? | 1 | 21µM*
O=C(NCc1csc(-c2ccccc2)n1)C1CCN(S(=O)(=O)c2ccc3c(c2)CCCC3)CC1 | · | · | · | · | 4 | ·
O=C(N/N=C/c1ccc(-c2ccc([N+](=O)[O-])cc2)o1)c1cccnc1 | 0% | -11 | 11µM* | 1% | -13 | -22%
CCn1cnc2c1c(=O)n(CC(=O)N(C)CC(=O)NC(C)(C)C)c(=O)n2Cc1ccccc1 | · | · | · | · | 4 | ·
CCOC(=O)c1sc(=S)n(C)c1NC(=O)c1ccc(OC)cc1 | -5% | -3 | 0% | 2.3µM* | -7 | 21µM*
COc1ccc(CN(C(=O)c2cc(=O)c3ccc(C)cc3o2)C2CCS(=O)(=O)C2)cc1OC (stereo not given) | · | · | · | · | 5 | ·
CCOc1cc(CNCc2ccco2)ccc1OCc1ccccc1 | · | · | · | · | 1 | ·
COc1ccc(CCNC(=O)C(=O)NCCC2CCCCN2S(=O)(=O)c2ccccc2)cc1 (stereo not given) | · | 9 | · | 23µM* | 1 | 23µM*
N#Cc1ccc(Oc2ccc(-c3ccccc3)cc2)cc1 | · | · | · | · | 2 | ·
COc1cccc(C(=O)Nc2nc(-c3ccncc3)cs2)c1 | -7% | 0 | 0% | -9% | -12 | ?
COc1ccc(OC)c(S(=O)(=O)Nc2ccc(-c3ccc(N4CCC(C)CC4)nn3)cc2)c1 | · | · | · | · | 16 | ·
NC(=O)CC(NC(=O)c1ccc(Br)cc1)c1ccc(N2CCC(Cc3ccccc3)CC2)c([N+](=O)[O-])c1 (stereo not given) | 20µM* | -13 | -6% | 16µM* | -7 | -73%
